SKN-1 block = blocks SKN-1 activity in C. elegans; C. elegans VP596 Pgst-4::GFP/RFP ratio, acrylamide-induced, 24 h; inhibition, % at 21.8 µM; 360,000 compounds, 0.49% hits; AID 624304;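 active = interference check ratio from 0.5 to 1.5 plus GFP to RFP signal ratio inhibition reaching or exceeding a fixed threshold, cut at about 30% in these data, passing the limit was not always enough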
SMARCA2 act = activators of SMARCA2 function; 370,000 compounds, 1% hits; MG213 cells, MMTV-luciferase reporter, dexamethasone, overnight; activation, % at 9.1 µM; in the data active = activation above about 7.8%
Vif imaging = HIV Vif inhibition; HEK293T cells, Vif self-association by quenched fluorescence, imaging, 24 h; 340,000 compounds, 0.35% hits; AID 602346; inhibition, % at 7.49 µM; in the data active = inhibition above about 50%, passing the limit was not always enough
NadD block = inhibitors of Staphylococcus aureus NadD; AID 602399; 360,000 compounds, 0.78% hits; purified NadD enzyme, colorimetric absorbance read-out; inhibition, % at 20 µM; in the data active = inhibition above about 26%
esBAF inh = inhibitors of esBAF chromatin remodeling in mouse ES cells; Bmi1-luciferase knock-in reporter, 24 h; 100% = twice the neutral-well signal; reporter increase, % at 12.5 µM; 350,000 compounds, 2% hits; in the data active = activation above about 40%;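 also: a rise in the Bmi1 reporter signal indicates esBAF inhibition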
GRIN3A LBD mod = NR3A (human) ligand-binding domain modulation; NR3A LBD differential scanning fluorimetry, Tm shift; 0% = protein alone, 100% = glycine-bound protein; Tm shift relative to glycine control, % at 25 µM; 340,000 compounds, 2.5% hits;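 active = melting temperature shift of at least 10% of the positive control shift, at one fixed dose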
Each line names hits and unclear results; the compound was inactive in the other large screens; ! = a repeat was not active. Sampled rows, rich in hits. Any-hit rate of the full collection: about 5.2%.

COc1ccc(/C=C\C(=O)c2c(O)ccc3c(C)cc(=O)oc23)cc1OC	GRIN3A LBD mod 13.6
CNc1cncc(-c2ccc(OC)cc2)n1	esBAF inh 40.6 (no result: GRIN3A LBD mod)
O=C(Cc1ccccc1)Nc1cc2c(cc1Cl)OCCCO2	esBAF inh 64
Cc1cc(N2CCN(S(=O)(=O)c3ccc(Cl)cc3)CC2)c2ccccc2n1	none (no result: GRIN3A LBD mod)
CCN(CC)S(=O)(=O)c1ccc(Cl)c(NC(=O)COc2ccccc2[N+](=O)[O-])c1	none (no result: esBAF inh)
S=c1[nH]nc(-c2ccc(Br)cc2)n1Cc1ccccc1	GRIN3A LBD mod 14 (no result: esBAF inh)
O=C(CCSc1ccc(Cl)cc1)N1CCN(c2ccc(O)cc2)CC1	none (no result: esBAF inh)
c1ccc2nc3c(nc2c1)OCC1CCCCN31 (stereo unspecified)	esBAF inh 48
C/C=C/c1cnc2c(c1)C(=O)N([C@H](C)CO)C[C@@H](C)[C@@H](CN(C)C(=O)Nc1ccc(OC)cc1)O2	none (no result: SKN-1 block, SMARCA2 act, Vif imaging, NadD block, GRIN3A LBD mod)
CN(C)c1cccc(F)c1C(=O)NC(=O)Nc1ccc(Cl)cc1	GRIN3A LBD mod 11 (no result: esBAF inh)
CC(C)C#Cc1ccc2c(c1)O[C@H](CN(C)Cc1ccncc1)[C@H](C)CN([C@@H](C)CO)S2(=O)=O	none (no result: SKN-1 block, SMARCA2 act, Vif imaging, NadD block, GRIN3A LBD mod)
O=c1cc(-c2ccc(O)cc2)oc2c1ccc1ccccc12	none
Cc1ccc(C(=O)Nc2nc(C)c(C(=O)Nc3ccc4c(c3)CCC4)s2)cc1	GRIN3A LBD mod 19
CCC(C)(C)c1ccc(OC(=O)c2cccnc2Cl)cc1	none
NNCCc1ccccc1	Vif imaging inconclusive, esBAF inh 63
COc1ccccc1NC(=O)CSc1nnc(-c2ccc(C)cc2)o1	none
COc1ccc(OCCOc2ccc(/C=C3\C(=N)N4N=C(C)SC4=NC3=O)cc2)cc1	NadD block 68
CCOc1ccc(N/C=C/C(=O)c2ccc3ccccc3c2)c([N+](=O)[O-])c1	esBAF inh 50, GRIN3A LBD mod 37 (no result: SMARCA2 act)
CCC1=NN2C(=N)/C(=C\c3ccc(OCCOc4ccccc4OC)cc3)C(=O)N=C2S1	NadD block 25
C(=N\n1cnnc1)/c1cccs1	none
C/C(=N\Nc1ccccc1)c1cccc(N)c1	none
Cc1ccc(CNc2ccc3c(c2)ncn3C)cc1	esBAF inh 69.9
Nc1c(C(=O)N2CCCCC2)sc2nc3c(cc12)CCCC3	esBAF inh 54.1
Cc1cc(C)c2c(ccc3ccccc32)n1	none (no result: esBAF inh)
C[C@@H]1CCCCO[C@@H](CN(C)C(=O)Nc2ccc(C(F)(F)F)cc2)[C@H](C)CN([C@@H](C)CO)C(=O)c2cc(NC(=O)Nc3cccc4ccccc34)ccc2O1	none (no result: SKN-1 block, SMARCA2 act, Vif imaging, NadD block, GRIN3A LBD mod)
C[C@@H]1CN([C@H](C)CO)C(=O)c2cc(NC(=O)CCN3CCOCC3)ccc2O[C@H]1CN(C)C(=O)Nc1ccc2c(c1)OCO2	none (no result: SKN-1 block, SMARCA2 act, Vif imaging, NadD block, GRIN3A LBD mod)
C/C(=C\c1ccc(C(=O)O)cc1)c1ccc2c(c1)C(C)(C)CCC2(C)C	esBAF inh 46
CCOc1ccc2oc(=O)cc(C)c2c1	none
COc1ccc(NC(=O)Nc2ccc3c(c2)C(=O)N([C@@H](C)CO)C[C@@H](C)[C@@H](CN(C)CC2CC2)OCCCC[C@@H](C)O3)cc1	none (no result: SKN-1 block, SMARCA2 act, Vif imaging, NadD block, GRIN3A LBD mod)
CCCNC(=O)N[C@H]1C=C[C@H](CC(=O)NCCc2ccccc2)O[C@H]1CO	none (no result: SKN-1 block, SMARCA2 act, Vif imaging, NadD block, GRIN3A LBD mod)
CC(NC(=O)c1cc(COc2cccc(C(F)(F)F)c2)on1)c1nccs1 (stereo unspecified)	esBAF inh 61
C/C=C/c1ccc2c(c1)O[C@H](CN(C)Cc1cccnc1)[C@@H](C)CN([C@H](C)CO)S2(=O)=O	none (no result: SKN-1 block, SMARCA2 act, Vif imaging, NadD block, GRIN3A LBD mod)
Nn1cnnc1N/N=C/c1ccc(Cl)c([N+](=O)[O-])c1	none (no result: esBAF inh)
CCSC1=N/C(=C\c2ccc(C)s2)C(=O)S1	GRIN3A LBD mod 13 (no result: esBAF inh)
Cc1ccccc1-c1cc(=O)c2ccccc2o1	none (no result: Vif imaging)
C=CCN1C(=O)C(O)(CC(=O)c2ccc(-n3cccc3)cc2)c2ccccc21 (stereo unspecified)	NadD block 27.1 (no result: SMARCA2 act)
COC(=O)c1ccc(C(=O)Nc2ccc3nc(-c4ccncc4)[nH]c3c2)cc1	GRIN3A LBD mod 15
Cc1ccc(S(=O)(=O)N(C)C[C@@H]2Oc3ccc(NC(=O)CCN4CCOCC4)cc3C(=O)N([C@H](C)CO)C[C@@H]2C)cc1	none (no result: SKN-1 block, SMARCA2 act, Vif imaging, NadD block, GRIN3A LBD mod)
Nc1ccc(OCc2ccccc2)cc1[N+](=O)[O-]	esBAF inh 44
CCCC(=O)Nc1ccc2c(c1)C(=O)N(C)C[C@@H](OC)[C@@H](C)CN(Cc1ccccn1)[C@@H](C)CO2	none (no result: SKN-1 block, SMARCA2 act, Vif imaging, NadD block, GRIN3A LBD mod)
CCCn1cnc2c(SCCc3ccccc3)nc(N)nc21	esBAF inh 61
C[C@H]1CN([C@@H](C)CO)C(=O)Cc2cc(NC(=O)CCCCCC(=O)Nc3ccccc3N)ccc2O[C@@H]1CN(C)C(=O)Nc1ccc(C(F)(F)F)cc1	none (no result: SKN-1 block, SMARCA2 act, Vif imaging, NadD block, GRIN3A LBD mod)
CC1Nc2ncnc(N3CCc4ccccc4C3)c2N(Cc2ccc(Br)cc2)C1=O (stereo unspecified)	NadD block 45.3!
COC(=O)c1c(O)cc(C(C)(C)C)n(-c2ccccc2)c1=O	GRIN3A LBD mod 18 (no result: esBAF inh)
COc1ccc2[nH]c(CN3CCN(CC(C)C)C(CCO)C3)c(C)c2c1 (stereo unspecified)	none
O=C(Nc1ccc(C(=O)Oc2ccccc2)c(O)c1)c1ccco1	esBAF inh 57 (no result: Vif imaging)
COc1ccc(NS(=O)(=O)c2cc(NC(=O)/C=C/c3cccs3)ccc2N2CCOCC2)cc1	GRIN3A LBD mod 30 (no result: esBAF inh)
O=C(c1cc2cc(Cl)ccc2o1)N1CCCC1	none
O=C1CCC/C(=N/NC(=O)c2cc(NS(=O)(=O)c3cccs3)cc(NS(=O)(=O)c3cccs3)c2)C1	none
COC(=O)c1cccc(CC2(C)C(=O)Nc3ccc(OC(F)(F)F)cc32)c1 (stereo unspecified)	SKN-1 block 37 (no result: Vif imaging, GRIN3A LBD mod)
CC(=O)c1ccc(-n2nncc2-c2ccc([N+](=O)[O-])cc2)cc1	SKN-1 block 59 (no result: esBAF inh)
CCn1ncc(/C=C2/SC(=S)NC2=O)c1C	GRIN3A LBD mod 11.8 (no result: esBAF inh)
Cc1nn(C(=O)c2cccs2)c(N)c1-c1ccccc1	esBAF inh 85 (no result: Vif imaging)
CCOc1ccc(C(C)C)cc1S(=O)(=O)Nc1ccc(Cl)cn1	GRIN3A LBD mod 12.2
C=CCN1C(=O)/C(=C/c2ccc(O)cc2)S/C1=N/c1nccs1	GRIN3A LBD mod 20 (no result: esBAF inh)
Nc1nc2ccccc2[nH]1	none
Cc1noc(C)c1S(=O)(=O)N(C)C[C@H]1Oc2ccc(NC(=O)Nc3cccc4ccccc34)cc2CC(=O)N([C@@H](C)CO)C[C@@H]1C	none (no result: SKN-1 block, SMARCA2 act, Vif imaging, NadD block, GRIN3A LBD mod)
O=C(c1cccc(F)c1)N1CCN(c2cccc(C(F)(F)F)c2)CC1	SKN-1 block 38.6 (no result: esBAF inh)
COC(=O)c1cccc(Nc2ncnc3ccc(C)cc23)c1	none
O=[N+]([O-])c1ccc(Nc2ccccc2)nc1	GRIN3A LBD mod 12 (no result: esBAF inh)
Cc1cccc(NC(=O)CN2C(=O)N/C(=C/c3cc(C)n(C)c3C)C2=O)c1	NadD block 30 (no result: esBAF inh)
Fc1cccc(NCCc2c[nH]c3ccccc23)n1	GRIN3A LBD mod 15
COc1ccc(-n2nnnc2S(=O)(=O)CC(=O)N2CCCCC2)cc1	none
C[C@H](CO)N1C[C@H](C)[C@@H](CN(C)Cc2ccccc2)Oc2c(NC(=O)c3cnccn3)cccc2C1=O	none (no result: SKN-1 block, SMARCA2 act, Vif imaging, NadD block, GRIN3A LBD mod)
Cc1ccc(S(=O)(=O)Nc2ccc3c(c2)C(=O)N([C@H](C)CO)C[C@H](C)[C@@H](CN(C)C(=O)CCC(F)(F)F)OCCCC[C@H](C)O3)cc1	none (no result: SKN-1 block, SMARCA2 act, Vif imaging, NadD block, GRIN3A LBD mod)
